# Experimental data as given in PubChem BioAssay (Tox21).
# Where “and” joins values, the source holds several entries; their conditions need not be identical. Equal entries are not always repeated. Results filed as inconclusive are left out. Some structures have more than one record in an assay (separate samples or runs), and their calls can disagree. Calls of active or inactive are those of the source. Calls come from the whole dose curve; as a rule, active = well fitted inhibition curve with a large enough effect in the repeat runs; inconclusive = weak or mixed curves; inactive = no such curve, though single readings can be large or run the other way.
# Molecular target: Cytochrome P450 2C19 (Homo sapiens) (UniProt P33261)
# Assay: Cytochrome P450 Family 2 Subfamily C Member 19 (CYP2C19) small molecule antagonists: luciferase reporter qHTS assay (AID 1671197); note: nearly all actives have a fitted effect of over 65% in size
# Settings: P450-Glo CYP2C19 enzyme, luciferin luminescence, 1 h; series mostly up to 115 µM; activity change, negative = inhibition: at the top concentration
# Description: National Center for Advancing Translational Sciences [NCATS]
# U.S. Environmental Protection Agency [EPA]
# National Institutes of Environmental Health Sciences [NIEHS]
# National Toxicology Program [NTP]
# U.S. Food and Drug Administration [FDA]
# Cytochrome P450 (CYP) enzymes are membrane-bound hemeproteins that play a key role in metabolism of drugs and xenobiotics. Evaluation of the effect of chemicals on CYP isozymes is useful to minimize the adverse drug reactions and toxicities in drug development process. Tox21 chemicals were tested for their effect on CYP enzyme activities by using P450-Glo (TM) screening systems (Promega Corporation, Madison, WI). These systems provide a luminescent method containing proluciferin substrates and are converted to luciferin products by CYP isozymes. The luciferin products formed are detected with a luciferin detection reagent, and the amount of light produced is proportional to CYP activity. P450-Glo (TM) CYP2C19 screening system (Catalog. No. V9880) was used to detect the compounds that interfere in CYP2C19 activity. The positive control compound used for CYP2C19 assay is ketoconazole (Sigma-Aldrich, St. Louis, MO).
# Tox21 Assay Protocol Summary:
# Two ul of enzyme-substrate mix was dispensed into medium binding white/solid 1536-well plates (Greiner Bio-One North America Inc., Monroe, NC) using a BioRaptr Flying Reagent Dispenser (FRD, Beckman Coulter, Brea, CA). Compounds dissolved in DMSO and positive control (ketoconazole) were transferred to the assay plates at 23 nl using a Pintool station (Wako, San Diego, CA). The assay plates were incubated at room temperature for 10 min. Then 2 ul of NADPH regeneration solution was added to each well of the assay plates using an FRD and incubated at 37C for 1 h. The reaction was stopped by adding 4 ul of detection reagent using an FRD and after 20 min incubation at room temperature the luminescence signal was measured using a ViewLux plate reader (Perkin Elmer, Shelton, CT). Data were expressed as relative luminescence units.
# % is set by controls: 0 for no effect and ±100 for the full control effect; potency is the fitted concentration of half-maximal effect.
# Chain of Cytochrome P450 2C19 (Homo sapiens) (P33261 whole entry, looked up): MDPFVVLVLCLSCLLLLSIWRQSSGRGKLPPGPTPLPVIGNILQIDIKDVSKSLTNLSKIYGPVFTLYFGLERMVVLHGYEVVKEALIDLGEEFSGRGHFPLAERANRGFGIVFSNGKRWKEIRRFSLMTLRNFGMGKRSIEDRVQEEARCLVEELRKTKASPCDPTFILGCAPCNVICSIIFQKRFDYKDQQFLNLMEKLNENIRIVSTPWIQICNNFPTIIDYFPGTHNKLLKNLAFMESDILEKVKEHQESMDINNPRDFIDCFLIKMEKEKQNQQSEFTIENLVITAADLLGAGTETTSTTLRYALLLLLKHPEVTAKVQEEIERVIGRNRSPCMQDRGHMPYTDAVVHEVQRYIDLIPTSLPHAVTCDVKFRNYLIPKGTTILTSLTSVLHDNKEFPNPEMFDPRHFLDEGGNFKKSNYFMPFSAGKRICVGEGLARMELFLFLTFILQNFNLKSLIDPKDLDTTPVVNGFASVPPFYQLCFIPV
Structure (SMILES),Potency,"activity change, negative = inhibition"
C=C(C)C(=O)OCC(CC)CCCC (stereo not given),40.7 µM (active) and inactive,
Clc1cnc(Oc2ccc(Oc3ncc(Cl)cc3Cl)cc2)c(Cl)c1,inactive,
CNc1cnn(-c2cccc(C(F)(F)F)c2)c(=O)c1Cl,6.85 µM (active) and 31.7 µM (active),
Cc1cccc(C)c1N,,-26.6% (inactive)
N#Cc1ccccn1,inactive and 71 µM (active),
O=[N+]([O-])c1ccc(Cl)cc1,inactive,
CNC(=O)O/N=C/C(C)(C)S(C)=O (stereo not given),,27.7% (inactive)
O=C(O)COc1ccccc1,inactive,
Nc1ncc([N+](=O)[O-])s1,71.6 µM (active) and 50.2 µM (active),
CNC(=O)O/N=C(\SC)C(=O)N(C)C,34.6 µM (active) and 28.2 µM (active),
CC12CC1(C)C(=O)N(c1cc(Cl)cc(Cl)c1)C2=O (stereo not given),22.4 µM (active),
OCC(O)CCl (stereo not given),79.6 µM (active) and inactive,
CCOP(=S)(OCC)Oc1ccc([N+](=O)[O-])cc1,128 nM (active) and 109 nM (active),
Nc1cccc(Cl)c1,40.4 µM (active) and inactive,
O=C(O)C1C(C(=O)O)C2(Cl)C(Cl)=C(Cl)C1(Cl)C2(Cl)Cl (stereo not given),inactive,
Cl/C=C/Cl,inactive,
CN(C)NC(=O)CCC(=O)O,inactive,
CC(=O)C1CCOC1=O (stereo not given),,28.5% [at 52.9 µM] (inactive)
c1ccc2c(c1)CCCC2,inactive,
CNC(=O)Oc1cccc2ccccc12,35.3 µM (active) and 63.3 µM (active) and 17.4 µM (active),

Structure (SMILES),Potency,"activity change, negative = inhibition"
OCc1ccco1,inactive,
O=S(=O)(O)OOS(=O)(=O)O,inactive,
ClC(Cl)c1ccccc1,40.6 µM (active) and inactive,
CCOP(=S)(OCC)Oc1cc(C)nc(C(C)C)n1,56.7 µM (active) and 502 nM (active) and 692 nM (active),
COS(=O)(=O)OC,,-4.82% (inactive)
CCCCCCCCCCCCCCCCCC(=O)O,281 nM (active) and inactive,
C=CC(=O)OCCCCCC(C)C,inactive,
Cc1cccc(N)c1C,inactive and 31.7 µM (active),
CN(C)C(=O)C(c1ccccc1)c1ccccc1,70.9 µM (active),
O=C(O)c1cc(Oc2ccc(C(F)(F)F)cc2Cl)ccc1[N+](=O)[O-],inactive and 71 µM (active),
ClCCOCCCl,inactive,
Sc1ccccc1,18.1 µM (active) and 40.1 µM (active),
N#CN=C(N)N,,10.8% (inactive)
COP(=S)(OC)SCN1C(=O)c2ccccc2C1=O,715 nM (active) and 710 nM (active) and 436 nM (active),
COC(C)(C)CCCC(C)C/C=C/C(C)=C/C(=O)OC(C)C (stereo not given),24.5 µM (active),
CCSC(=O)N1CCCCCC1,34.6 µM (active),
CC(C)(C)C(=O)CCl,,-26.7% (inactive)
O=[N+]([O-])c1cc([As](=O)(O)O)ccc1O,inactive,
Cc1cc(O)ccc1Cl,25.6 µM (active) and inactive,
Nc1ccc(N)cc1,34.7 µM (active) [middle of 4 runs],
